From ChEMBL document CHEMBL1157539, “Thousands of chemical starting points for antimalarial lead identification” (Nature, 2010)

The compounds below were run on Plasmodium falciparum (assay: GSK_TCMDC: Inhibition of Plasmodium falciparum Dd2 in whole red blood cells, using parasite LDH activity as an index of growth. Test compounds present at 2uM).
Format: functional
Work on O=C(Nc1ccc2c(c1)CCN2C1CCN(Cc2ccc(C(F)(F)F)cc2F)C1)c1ccco1 (stereo not given) yielded an Inhibition of 94%.
CCCc1cc(=O)[nH]c(-n2nc(C)cc2NC(=O)C(CC)c2ccccc2)n1 (stereo not given) was tested, and the Inhibition was 63%.
O=C(O)C(F)(F)F.c1ccc(CCNCc2ccc(-c3cccc(-c4nc5ccccc5[nH]4)c3)cc2)nc1 showed an Inhibition of 87%.
Work on CC(=O)N(C)C1CCN(Cc2cccc(-c3ccc(-c4nc5cc(F)ccc5[nH]4)cc3)c2)C1.O=C(O)C(F)(F)F (stereo not given) yielded an Inhibition of 19%.
For CCCNC(=O)CN1CN(c2ccccc2)C2(CCN(C(=O)c3ccc(C(C)(C)C)cc3)CC2)C1=O, the Inhibition was 98%.
COC(=O)c1ccccc1N1CCN(CCCCNC(=O)c2ccc(NC(=O)c3cc(Cl)cc(Cl)c3)cc2)CC1 was tested, and the Inhibition was 42%.
Compound COC(=O)Nc1cc(C(F)(F)F)ccc1N1CCCC(NS(=O)(=O)c2ccc(C(C)(C)C)cc2)C1 (stereo not given) has an Inhibition of 90%.
For CCN(CC)CCNC(=O)c1ccc(NC(=O)c2cn(-c3ccccc3)nc2-c2cccs2)cc1, the Inhibition was 94%.
For O=C(Nc1nccs1)c1cn(-c2ccccc2)nc1-c1ccc(Cl)s1, the Inhibition was 18%.
With OC(c1ccccc1)C1CN(Cc2ccccc2)CCC1(O)c1ccccc1 (stereo not given) the Inhibition was 82%.
Work on COc1ccc(CNCc2ccccc2)cc1-c1ccc(OC)c(S(=O)(=O)NCCN2CCCC2)c1.O=C(O)C(F)(F)F yielded an Inhibition of 55%.
Br.Oc1cccc(CCNCCCCCCNCCc2ccc(Cl)cc2)c1 showed an Inhibition of 0%.
COc1ccc2c(NN=Cc3cccnc3)ccnc2c1 showed an Inhibition of 26%.
COc1cc(C)nc2ccc(NC(=O)Nc3ccccc3[N+](=O)[O-])cc12 showed an Inhibition of 58%.
Cc1c(CCC#N)c(NCc2ccccc2)n2c(nc3ccccc32)c1C#N was tested, and the Inhibition was 99%.
Cc1noc(C)c1-c1ccc2c(Nc3ccccc3N3CCOCC3)c(C(=O)NCc3ccccc3)cnc2c1.Cl showed an Inhibition of 6%.
CNCc1ccc(CN(C)c2nc(N)c3cc(OC)c(OC)cc3n2)cc1.O=C(O)C(F)(F)F showed an Inhibition of 3%.
Compound COc1cc(NC(=O)Nc2ccc([N+](=O)[O-])cc2OC)c(OC)cc1Cl has an Inhibition of 6%.
For Cc1cc(NCCc2ccccc2)nc(NC(=N)Nc2cccc(F)c2)n1, the Inhibition was 0%.
Cc1ccc(NC(=O)c2ccc(NCCCN3CC(C)CC(C)C3)c([N+](=O)[O-])c2)cc1F (stereo not given) showed an Inhibition of 85%.
Work on COC(=O)c1ccc(CC(C)NCC(O)c2ccc(C(O)CNC(C)Cc3ccc(C(=O)OC)cc3)cc2)cc1.O (stereo not given) yielded an Inhibition of 13%.
Compound COc1ccc2c(N/N=C/c3ccccc3[N+](=O)[O-])cc(C)nc2c1 has an Inhibition of 100%.
Cc1cc(-c2cnc(N)c(-c3ccc(N4CCN(C)CC4)nc3)c2)cc(C)c1O showed an Inhibition of 33%.
Cl.Oc1ccc(Cc2ccccc2)cc1CNC1CCCCC1 showed an Inhibition of 98%.
Work on Br.COc1cc(OCCCCCCON2C(=N)N=C(N)NC2(C)C)cc(OC)c1OC yielded an Inhibition of 93%.
CC(=O)Nc1ccc(CN2CCC(NC(=O)c3ccc(-c4cccc(OC(C)C)c4)s3)CC2)cc1.O=C(O)C(F)(F)F gave an Inhibition of 13%.
COc1cc(OC)c(NC(=O)COc2ccc(C)cc2)cc1Cl was tested, and the Inhibition was 90%.
CCCCNC[C@@H](O)[C@H](Cc1ccccc1)NC(=O)c1cc(NCC)cc(N2CCCCS2(=O)=O)c1.Cl was tested, and the Inhibition was 98%.
Compound NC1CCN(c2nc(NCCCc3ccc(O)cc3)nc(NCc3ccccc3-c3ccccc3)n2)CC1.O=C(O)C(F)(F)F has an Inhibition of 45%.
O=C(NCCCN1CCCC1=O)c1cnc(N2CCC(Oc3ccccc3)CC2)c(Cl)c1 gave an Inhibition of 93%.
For Nc1cc(-c2cccc(Cl)c2)nn1-c1ccnc2cc(Cl)ccc12, the Inhibition was 33%.
Work on Fc1ccc(CNc2ccc3ncc(-c4cccnc4)n3n2)cc1 yielded an Inhibition of 7%.
Work on CCOC(=O)NC1=NC(C)(C)N(OCCCOc2ccc(C)cc2C)C(NC(=O)OCC)=N1 yielded an Inhibition of 98%.
For COc1ccccc1C(=O)Nc1ccc(Nc2nc(C)cc(N(C)C)n2)cc1, the Inhibition was 76%.
Cc1ccc(Cc2c[nH]c(NCCSCc3ccc(CN(C)C)s3)nc2=O)cn1 was tested, and the Inhibition was 0%.
For Br.Oc1ccc(CCNCCCCCCNCCCc2ccc(Cl)cc2)cc1O, the Inhibition was 3%.
Compound O=C(Nc1ccsc1C(=O)NC1CCCCC1)c1ccc(F)cc1 has an Inhibition of 11%.
Work on COc1ccc2ccc(F)c(CC(=O)N3CCOC(CNCc4cccc(-c5ccc(F)cc5)n4)C3)c2n1 (stereo not given) yielded an Inhibition of 1%.
CC(=O)NCCNCc1cccc(C(=O)NCc2cccc(C(F)(F)F)c2)c1 gave an Inhibition of 0%.
Work on COc1c(C(=O)NC2CCN(Cc3ccccc3)C2)cnc2ccccc12.Cl (stereo not given) yielded an Inhibition of 12%.
